From PubChem BioAssay (NCI)
Compounds without any hit were thinned out: in the full panel of roughly 83,000, 20% have a hit.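 For each line, cells grew in 96-well plates with the test compound present at a single concentration for 48 hours.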 The source made the active and inactive calls. Rule for the calls: active = growth percent below 10; inactive = the rest.

Each compound was assayed on HL-60(TB) leukemia (assay: NCI-60 one-dose screen, 48 h (100 = growth as untreated, 0 = no growth, -100 = all killed)). Settings: 10 µM unless noted.
For `O=C(Nc1cccc([N+](=O)[O-])c1)c1ccc2ccccc2c1O`, the growth was 39.4% (inactive). For `CC1(C(=O)O)CCC(N)(C(=O)O)C1(C)C` (stereo not given), the growth was 101% (inactive). With `O=C1CC(c2ccccc2)Cc2nc3ccc(Cl)cc3cc21` (stereo not given) the growth was -20.7% (active). `COc1cc2cc(Oc3ccc(NC(=O)Nc4ccc(F)c(C(F)(F)F)c4)cc3)c(C)nc2cc1OCCN1CCOCC1` was tested, and the growth was 19.3% (inactive). With `C=C1C(=O)O[C@H]2[C@H]1CC/C(COC(=O)NCc1ccc(Cn3c(=O)sn(-c4ccccc4)c3=O)cc1)=C\CC[C@@]1(C)O[C@@H]21` the growth was -25.2% (active). With `Cc1csc(C#Cc2cncc(O)c2)n1` the growth was 110% (inactive). For `O=C1OC(c2ccc(Cl)c(Cl)c2)=C/C1=C/c1cccc([N+](=O)[O-])c1`, the growth was 103% (inactive). For `Cc1ccccc1NC(=O)c1sc2nc(C)c(C(C)O)cc2c1N` (stereo not given), the growth was -14.8% (active). `CCN(CC)CCCC(C)Nc1cc(-c2cccc(OC(F)(F)F)c2)nc2ccc(N3CCCC3)cc12` (stereo not given) was tested, and the growth was -61% (active). For `COc1cc2nccc(Oc3ccc(NC(=O)C4(C(=O)Nc5ccc(F)cc5)CC4)cc3)c2cc1O`, the growth was 54.5% (inactive). `c1ccc(-c2oc3ccccc3c2-c2ccccc2)cc1` was tested, and the growth was 48.5% (inactive). In the case of `CCOC(=O)c1ccc(N(C=O)CCC(=O)CCl)cc1`, the growth is reported as -28.6% (active). With `Cc1c2ccccc2nc2cc3c(cc12)[C@H]1CC[C@]2(C)C(=O)CC[C@H]2[C@@H]1CC3` the growth was 97.1% (inactive). With `CC1OC(n2c3ccccc3c3c4c(c5c6ccccc6[nH]c5c32)C(=O)N(CCN2CCCC2)C4=O)CC(O)C1O` (stereo not given) the growth was 44.2% (inactive). With `C[C@@H]1CC[C@@H]2[C@@H]1[C@H](OC(=O)/C=C/c1ccccc1)[C@]1(C3CCCCC3)C[C@@H](OC(=O)CO)[C@@]2(C)O1` the growth was 74.5% (inactive). In the case of `C#CC(O)c1ccccc1` (stereo not given), the growth is reported as 108% (inactive). In the case of `O=C1C2=C(Nc3cc(Cl)ccc3N2)OC1c1c[nH]c2ccc(COc3ccccc3)cc12` (stereo not given), the growth is reported as 81.6% (inactive). `COC(=O)c1nc(-c2ccc(C)cc2)oc1N1CCOCC1` was tested, and the growth was 93.7% (inactive). With `O=C(Nc1cc(C(F)(F)F)cc(C(F)(F)F)c1)Nc1ccc(OCc2nnc(-c3ccc(Cl)cc3)o2)c(F)c1` the growth was 5.4% (active). In the case of `CCOC(=O)c1ccc(NC(=O)NC2=NCCS2)cc1`, the growth is reported as 13.5% (inactive). With `COc1ccc(-c2nn3c(-c4cc(F)c(Cl)cc4Cl)nnc3s2)cc1` the growth was -1.09% (active). With `CCN(CC)CCCC(C)Nc1cnc(C(=O)Nc2cc(C)cc3cccnc23)cn1` (stereo not given) the growth was 76.8% (inactive). With `C=C(C)[C@@H]1CC[C@]2(c3nnc(-c4ccncc4)o3)CC[C@]3(C)[C@H](CC[C@@H]4[C@@]5(C)CCC(=O)NC(C)(C)[C@@H]5CC[C@]43C)[C@@H]12` the growth was 115% (inactive). For `Clc1ccccc1[C@@H]1C[C@@H]2Cc3cc(Br)c4ccccc4c3N1O2`, the growth was 7.98% (active). With `COc1ccc(-c2nn(-c3cccc(NC(=O)c4ccc5c(c4)OCCO5)c3)cc2-c2ccncc2)cc1Cl` the growth was -2.93% (active). For `CCN(CC)CCn1c(=O)c2cc(OC)c(OC)cc2c2ccc3cc4c(cc3c21)OCO4`, the growth was 3.79% (active). For `C/C=C/CSC(C)(C)C(=O)NC`, the growth was 98.7% (inactive). `NC(=O)c1c(NC(=O)c2ccccc2)sc2c1CCC(=O)C2` was tested, and the growth was -6.87% (active). In the case of `S=C(S)OCN1CCOCC1`, the growth is reported as 106% (inactive). For `COc1cc(-c2nc(-c3nnc(-c4cccnc4)o3)c3ccccn23)cc(OC)c1OC`, the growth was 95.7% (inactive). `CC/C=C\C[C@H](O)C/C=C1/C(=O)C=C[C@@H]1C/C=C\CCCC(=O)NC(C)C` was tested, and the growth was -28.2% (active). `CCN(CC)CCCC(C)Nc1cc(-c2ccc(C(F)(F)F)cc2)c(C#N)c2nc3ccccc3n12` (stereo not given) was tested, and the growth was -59.8% (active). For `COC(=O)c1nc(N)nc(C(=O)OC)c1C(=O)c1ccc(F)cc1`, the growth was 115% (inactive). For `COc1cc(C2=NN(c3ccc(S(N)(=O)=O)cc3)C(c3ccc(Cl)cc3)C2)cc(OC)c1OC` (stereo not given), the growth was -25.8% (active). `CCCc1nn(C)c2c(=O)[nH]c(-c3cc(S(=O)(=O)N4CCN(C)CC4)ccc3OCC)nc12` was tested, and the growth was 114% (inactive). For `O=[N+]([O-])c1cccc(N=Cc2ccc3c(c2)OCO3)c1`, the growth was 98.5% (inactive). For `CCOC(=O)c1cc(C(=O)c2ccc(OC)cc2)n2ccc(/C=C/c3cc[n+](CC(=O)c4ccc(OC)cc4)cc3)cc12`, the growth was 0.722% (active). `O=C(O)c1cccc(-n2ncc(Cl)c(Cl)c2=O)c1` was tested, and the growth was 107% (inactive). `CCCCN1C(=O)/C(=c2\sc3n(c2=O)NC2C(N=3)N(CC)C(=O)N2CC)c2ccccc21` (stereo not given) was tested, and the growth was 21.3% (inactive). With `COc1cc(C2CC(c3ccc(Nc4ccnc5cc(Cl)ccc45)cc3)=NN2C=O)cc(OC)c1OC` (stereo not given) the growth was 19.7% (inactive).
